From PubChem
This excerpt belongs to a sample that is enriched for hits.
HT1080 IDH1KD tx – HT-1080 IDH1 knockdown cell toxicity (counter line). actives 2% (n = 360,000). AID 686971. HT-1080 IDH1 knockdown viability, ATP luminescence, 48 h. Potency, µM (doses to about 46.1 µM), hits mostly cytotoxic
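CellTiter-Glo luminescence after 48 h compound exposure at 37 degrees C of IDH1-knockdown HT-1080 cells in 5% FBS RPMI. %Activity scaled between DMSO wells and cell-free media wells, with curves fitted and assigned curve classes.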
DT40 TDP1 CPT – growth inhibition of DT40 Tdp1-/-;hTDP1 cells with camptothecin (screen for TDP1 inhibitors) | chicken DT40 Tdp1-/-;hTDP1 cells + 20 nM CPT, ATP luminescence, 48 h | Potency, µM (titrated, usually from 46.2 µM), hits mostly inhibitors | actives 12% (n = 420,000) | AID 686979; note: nearly all actives have a fitted effect of over 55% in size
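Chicken DT40 Tdp1-/- cells complemented with human TDP1, 400 cells/well, exposed to compounds plus 20 nM camptothecin for at least 48 h at 37 C; viability read as ATP content by CellTiter-Glo luminescence.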
12-LOX inh – inhibitors of human 12S-lipoxygenase ALOX12 | P18054 | AID 1671190 | Potency, µM (series often up to 108 µM), usual class: inhibitors | actives 1.1% (n = 580,000) | purified 12hLO, xylenol orange hydroperoxide absorbance
Target sequence (P18054 whole entry, looked up): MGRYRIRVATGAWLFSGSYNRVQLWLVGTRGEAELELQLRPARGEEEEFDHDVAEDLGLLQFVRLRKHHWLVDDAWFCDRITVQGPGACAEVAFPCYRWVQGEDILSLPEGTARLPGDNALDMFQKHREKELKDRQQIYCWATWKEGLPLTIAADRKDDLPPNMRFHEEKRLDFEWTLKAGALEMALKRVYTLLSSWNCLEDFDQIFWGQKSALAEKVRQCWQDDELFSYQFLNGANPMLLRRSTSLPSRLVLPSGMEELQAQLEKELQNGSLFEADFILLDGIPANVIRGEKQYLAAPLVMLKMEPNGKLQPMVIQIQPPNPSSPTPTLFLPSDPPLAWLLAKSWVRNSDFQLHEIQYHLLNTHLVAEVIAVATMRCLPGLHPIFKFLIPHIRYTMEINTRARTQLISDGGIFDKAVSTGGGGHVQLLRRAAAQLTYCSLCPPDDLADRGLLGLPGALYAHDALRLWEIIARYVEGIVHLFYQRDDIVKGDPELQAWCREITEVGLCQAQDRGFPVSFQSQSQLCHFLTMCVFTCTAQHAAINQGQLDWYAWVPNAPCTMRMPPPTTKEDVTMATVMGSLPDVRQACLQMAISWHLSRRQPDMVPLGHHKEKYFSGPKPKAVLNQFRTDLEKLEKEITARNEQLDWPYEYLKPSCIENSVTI
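Hydroperoxide product was detected by ferrous iron/xylenol orange as the 573 to 405 nm absorbance ratio. Arachidonic acid at 40 uM (final) was turned over for 30 min at room temperature by 150 nM human 12hLO, pH 7.0 Hepes buffer, after 15 min compound preincubation.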
HT1080NT lethal – kills 2HG-producing HT-1080-NT fibrosarcoma cells; Potency, µM (series often up to 46.1 µM), usual class: cytotoxic; actives 1.6% (n = 360,000); AID 686970; HT-1080-NT fibrosarcoma viability, CellTiter-Glo ATP luminescence, 48 h;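 note: NT is the 2HG producing partner of a matched IDH1 knockdown line; nearly all actives have a fitted effect of over 55% in size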
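Read-out is CellTiter-Glo luminescence after 10 minutes at room temperature, following 48 hours' compound treatment of HT-1080-NT cells (750 cells/well, RPMI, 5% FBS, 37 degrees C).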
IL-1B inflam inh – blocks inflammasome-driven IL-1 beta release; actives 4.7% (n = 360,000); activity change, % at 57.5 µM; AID 743279; THP-1 LPS/ATP IL-1B secretion, AlphaLISA, 16 h; stronger effect = lower value; in the data active = activity change below about -50%; inconclusive = mostly about -30% to -49%
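THP-1 cells pretreated 1 hr with compounds (up to 57.5 uM final), then stimulated with LPS (250 ng/mL final) plus ATP (1.25 mM final); secreted IL-1B measured by AlphaLISA after 16 hr, decreased signal indicating inhibition.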
DT40 TDP1 no CPT – qHTS for Inhibitors of human tyrosyl-DNA phosphodiesterase 1 (TDP1): qHTS in cells in absence of CPT; DT40 Tdp1-/- hTDP1 cells, no CPT, ATP luminescence, 48 h; Potency, µM (series often up to 46.2 µM), hits mostly inhibitors; actives 15% (n = 420,000); AID 686978, 2013; note: nearly all actives have a fitted effect of over 55% in size
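DT40 Tdp1-/-;hTDP1 cells, no CPT (DMSO vehicle only), 400 cells/well; compounds pin-transferred; ≥48 hr, 37 °C; CellTiter-Glo 30 min RT dark, luminescence read.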
Hits are given with their value; – = inactive; ? = inconclusive; · = no result given; [ ] = dose if it differs, or a comment. Unless noted, calls come from the whole dose curve; as a rule, active = well fitted curve in the direction sought with a large enough effect; inconclusive = small, poorly fitted or top-dose-only effect, or another doubt; inactive = no such curve, though single readings can be large; an effect the other way counts as inactive or inconclusive.

SMILES	HT1080 IDH1KD tx	DT40 TDP1 CPT	12-LOX inh	HT1080NT lethal	IL-1B inflam inh	DT40 TDP1 no CPT
COc1ccc2c(c1)O/C(=C\c1sccc1C)C2=O	–	?	?	–	–	18µM
O=C(NCC1(c2ccccc2)CCCC1)c1ccc(S(=O)(=O)N2CCOCC2)cc1	·	·	–	·	·	·
Cc1ccc(NC(=O)NC(=O)CN2CCCC2c2ccc3c(c2)OCCO3)cc1C (stereo not drawn)	–	29.1µM	–	–[9.24 µM]	–	?
COC(=O)CSc1[nH]c2ccc(F)cc2c1[N+](=O)[O-]	–	21µM	?	–	–	?
Cc1c(NC(=O)CN(c2cc(Cl)ccc2Cl)S(C)(=O)=O)c(=O)n(-c2ccccc2)n1C	·	·	–	·	·	·
COc1ccc(C(=O)Nc2nc(-c3ccc([N+](=O)[O-])cc3)c(-c3ccccc3)s2)cc1	–	8.2µM	–	–	?	7.3µM
CN(C)c1ncnc2ccc(-c3ccc4c(c3)OCO4)cc12	·	?	–	·	·	23.1µM
Cc1oc(-c2ccccc2)nc1C12CC3CC(CC(C3)C1)C2	·	·	–	·	·	·
CO/N=C\c1cc(C(=O)c2ccc(Cl)cc2Cl)cn1C	–	–	–	–	-62	?
c1csc(-c2cc(CSc3nnc(-c4ccncc4)o3)no2)c1	·	·	–	·	·	·
COc1cc(/C=C/CN2CCC(C(=O)NC(c3ccc(F)cc3)c3ccc4ccccc4n3)CC2)ccc1OC(C)=O (stereo not drawn)	?	?	?	16µM	-62	15µM
COc1ccccc1/C=C/C(=O)OCC(=O)Nc1cc(C(F)(F)F)ccc1N1CCOCC1	?	4.1µM	–	?	–	2.6µM
CCc1ccccc1NC(=O)Cn1c(=O)oc2ccccc21	·	2.3µM	–	·	·	0.46µM
CCOC(=O)N1CCN(S(=O)(=O)c2ccc(F)c(C(=O)Nc3ccc(C)c(Cl)c3)c2)CC1	–	16µM	–	–	-70	21µM
COc1ccc(CC(=O)Nc2ccc(-c3nnc(-c4ccccc4)o3)cc2)cc1OC	–	–	–	–	–	–
Nc1cc2nsnc2cc1Br	?	5.8µM	?	–	–	5.8µM
CN1CCN(c2ccc(Cl)cc2NC(=O)c2cc(=O)[nH]c3ccccc23)CC1	–	?	–	–	–	?
Cc1ccc(C)c(NC(=O)C(C)Sc2nc3ccccc3nc2C)c1 (stereo not drawn)	·	·	–	·	·	·
Cc1ccc(NC(=O)CCc2ncc(-c3ccccc3F)o2)cc1C	·	·	–	·	·	·
COc1ccc(Br)c(C(=O)Nc2nc3ccccc3[nH]2)c1	–	–	–	–	–	5.2µM
COc1ccc(NC(=O)CCc2ccnc(N3CCCC3)c2)c(OC)c1	·	·	–	·	·	·
COc1ccc(C(C(=O)NC(C)(C)C)n2c(=O)c(-c3ccco3)nc3ccccc32)cc1 (stereo not drawn)	?	?	25µM	–	–	23µM
O=C(Nc1ccccc1C(=O)O)c1cccc(NC(=O)c2ccc(Br)o2)c1	–	–	–	–	–	1.6µM
CCSc1ccc(-c2nn(-c3ccccc3)cc2/C=C(/C#N)C(=O)NCCCOC)cc1	–	–	–	–	–	–
COc1cc(CNc2ccc(C(=O)O)cc2)cc(Br)c1OCC(=O)NC(C)(C)C	–	–	–	–	–	?
SMILES	HT1080 IDH1KD tx	DT40 TDP1 CPT	12-LOX inh	HT1080NT lethal	IL-1B inflam inh	DT40 TDP1 no CPT
CC(=O)OC(C(N)=O)C(OC(C)=O)C(N)=O (stereo not drawn)	·	·	–	·	·	·
CCN(c1ccccc1)c1nnc(NC(=O)Nc2ccc(OC)c(OC)c2)s1	·	·	–	·	·	·
Cc1ccc(CN2CCCCCNC(=O)CC2c2ccccc2)s1 (stereo not drawn)	·	·	–	·	·	·
Cc1cccc(C(=O)NCCN2CCN(c3ccccc3)CC2)c1	–	–	?	–	–	–
O=C(Nc1ccc(Nc2ccccc2)cc1)C(Cl)Cl	–	1.2µM	–	–	-89	1.8µM
CCOC(=O)C1(CCc2ccccc2)CCN(Cc2cc(OC)c(OC)cc2OC)CC1	–	21µM	–	?	-54	21µM
CCOc1cccc(C(=O)N2CCCCC2c2cccnc2)c1 (stereo not drawn)	–	–	?	–	–	–
COc1ccc(CC(=O)Nc2c(C(=O)N3CCN(c4ccccc4F)CC3)oc3ccccc23)cc1OC	·	10µM	–	·	·	13µM
CC(C)(C)NCCOCCOc1ccc(Cl)cc1C(C)(C)C	–	?	?	–	–	?
COc1ccc(C2c3ccc(O)cc3Oc3ncn4nc(-c5ccco5)nc4c32)cc1OC (stereo not drawn)	18µM	16µM	–	?	–	?
Cc1ccc(S(=O)(=O)NCc2ccncc2)cc1C	23µM	2.9µM	–	–	–	1.3µM
CCCn1c(O)c(N=NC(=O)c2ccco2)c2ccccc21	–	13µM	–	–	–	12µM
CN(C)c1ccc(CN2CCC(C(=O)NC(c3ccc(F)cc3)c3ccc4ccccc4n3)CC2)cc1 (stereo not drawn)	?	?	?	15µM	-54	23µM
COc1ccc(NC(=O)c2cc(Br)ccc2Cl)c([N+](=O)[O-])c1	–	–	–	–	–	–
O=C(CS(=O)(=O)c1ccc(Cl)cc1)Nc1nc2ccc(Br)cc2s1	·	?	?	·	·	23µM
CN(Cc1ccc(Cl)cc1)C(=O)C1CCN(c2ccc(C(F)(F)F)cn2)CC1	·	·	–	·	·	·
CC(NC(=O)CN(C)Cc1nc2ccccc2c(=O)[nH]1)c1ccccc1 (stereo not drawn)	–	–	–	–	–	–
CCOc1ccc(N(CC(=O)N2CC=C(c3ccccc3)CC2)S(=O)(=O)c2c(C)noc2C)cc1	–	?	–	–	–	?
COc1cccc(N2CCN(c3ccc(S(=O)(=O)N4CCN(C)CC4)cc3[N+](=O)[O-])CC2)c1	–	?	?	–	–	?
COc1ccc(C2NC(=O)N(CC(=O)NC(C)C)C3=C2C(=O)OC3)cc1 (stereo not drawn)	·	·	–	·	·	·
COCCNC(=O)[C@@H]1C[C@H](Oc2cccnc2)CN1C(=O)Cc1c[nH]c2ccccc12	·	·	–	·	·	·
O=C1NCN(Cc2ccc(Cl)cc2)C12CCN(CC1CCCCC1)CC2	·	·	–	·	·	·
O=C(NC1CCCCC1)N1Cc2[nH]cnc2C[C@H]1c1nc(-c2ccc3ccccc3c2)no1	·	·	10µM	·	·	·
CCCn1c(O)c(N=NC(=O)c2cccnc2)c2cc(Br)ccc21	–	16µM	–	18µM	–	?
O=C(Nc1ccc(F)cc1)N1CCN(C/C=C/c2ccccc2)CC1	–	?	–	–	–	29.1µM
SMILES	HT1080 IDH1KD tx	DT40 TDP1 CPT	12-LOX inh	HT1080NT lethal	IL-1B inflam inh	DT40 TDP1 no CPT
Cc1sc2ncnc(N3CCC(C(=O)Nc4ccccc4C(C)(C)C)CC3)c2c1C	–	20.6µM	–	–	–	13µM
COc1ccc2c(c1)cc(C(=O)Nc1c(C)cccc1C)n2C	·	·	–	·	·	·
COc1ccc(C2CC(=O)Oc3c(C(CCN4CCCC(C)C4)c4ccc(N(C)C)cc4)c(OC)cc(OC)c32)cc1 (stereo not drawn)	–	?	–	–	–	?
Fc1ccc(C(c2ccc(F)cc2)N2CCN(C/C=C\c3ccccc3)CC2)cc1	·	23.7µM	?	·	·	21.1µM
Cc1c(C(=O)OCc2ccccc2)[nH]c2c1C(=O)CC(c1ccc(N(C)C)cc1)C2 (stereo not drawn)	·	?	–	·	·	–
CN(CCc1noc(C2CN(C(=O)c3ccncn3)C2)n1)C(=O)C1CC1	·	·	–	·	·	·
